Measurements: the supplement of paper PMC8728848
About 410 targets per protein were measured; listed, in parts, are those with the strongest signals and a random draw of the rest.

Legend:
Test in all cases: glycan array binding signal (z-score within array); higher = stronger binding
Details in all cases: glycan notation: IUPAC condensed, linker removed
[1] = target: Fuc(a1-2)Gal(b1-3)GlcNAc(b1-3)[Fuc(a1-2)Gal(b1-3)GlcNAc(b1-6)]GalNAc
Outline: (§1)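 The Consortium for Functional Glycomics database supplied 3228 glycan arrays, of which those lacking an available protein sequence were dropped. The binding signal, a within-array Z-score, was averaged across arrays of the same protein sequence and across linkers. Negative scores can be read as non-binding.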

[2] = target: Fuc(a1-2)Gal(b1-4)Fuc(a1-3)]GlcNAc(b1-2)Man(a1-3)[Fuc(a1-2)Gal(b1-4)[Fuc(a1-3)]GlcNAc(b1-2)Man(a1-6)]Man(b1-4)GlcNAc(b1-4)GlcNAc
Outline: as §1

[3] = target: Fuc(a1-2)Gal(b1-4)GlcNAc(b1-2)Man(a1-3)[Fuc(a1-2)Gal(b1-4)GlcNAc(b1-2)Man(a1-6)]Man(b1-4)GlcNAc(b1-4)GlcNAc
Outline: as §1

[4] = target: Fuc(a1-2)Gal(b1-4)[Fuc(a1-3)]GlcNAc(b1-2)Man(a1-3)[Fuc(a1-2)Gal(b1-4)[Fuc(a1-3)]GlcNAc(b1-2)Man(a1-6)]Man(b1-4)GlcNAc(b1-4)[Fuc(a1-6)]GlcNAc
Outline: as §1

[5] = target: Fuc(a1-2)Gal(b1-4)[Fuc(a1-3)]GlcNAc(b1-3)Gal(b1-4)[Fuc(a1-3)]GlcNAc
Outline: as §1

[6] = target: Fuc(a1-2)[Gal(a1-3)]Gal(b1-3)GalNAc(b1-3)Gal(a1-4)Gal(b1-4)Glc
Outline: as §1

[7] = target: Fuc(a1-2)[Gal(a1-3)]Gal(b1-4)Glc
Outline: as §1

[8] = target: Fuc(a1-2)[Gal(a1-3)]Gal(b1-4)[Fuc(a1-3)]Glc
Outline: as §1

[9] = target: Fuc(a1-2)[GalNAc(a1-3)]Gal
Outline: as §1

[10] = target: Fuc(a1-2)[GalNAc(a1-3)]Gal(b1-3)GlcNAc(b1-3)GalNAc
Outline: as §1

[11] = target: Fuc(a1-2)[GalNAc(a1-4)]Gal(b1-4)GlcNAc
Outline: as §1

[12] = target: Fuc(a1-3)[Gal(b1-4)]GlcNAc(b1-3)Gal(b1-4)[Fuc(a1-3)]GlcNAc
Outline: as §1

[13] = target: Gal(b1-3)GalNAc(b1-3)Gal(a1-4)Gal(b1-4)Glc
Outline: as §1

[14] = target: Gal(b1-3)GlcNAc(b1-3)Gal(b1-4)Glc
Outline: as §1

[15] = target: Gal(b1-3)[Fuc(a1-4)]GlcNAc(b1-2)Man(a1-3)[Gal(b1-3)[Fuc(a1-4)]GlcNAc(b1-2)Man(a1-6)]Man(b1-4)GlcNAc(b1-4)[Fuc(a1-6)]GlcNAc
Outline: as §1

[16] = target: Gal(b1-4)GlcNAc(b1-3)Gal(b1-4)Glc
Outline: as §1

[17] = target: Gal(b1-4)GlcNAc(b1-3)Gal(b1-4)GlcNAc(b1-2)[Gal(b1-4)GlcNAc(b1-3)Gal(b1-4)GlcNAc(b1-6)]Man(a1-6)[Gal(b1-4)GlcNAc(b1-3)Gal(b1-4)GlcNAc(b1-2)Man(a1-3)]Man(b1-4)GlcNAc(b1-4)[Fuc(a1-6)]GlcNAc
Outline: as §1

[18] = target: Gal(b1-4)GlcNAc(b1-3)Gal(b1-4)GlcNAc(b1-3)Gal(b1-4)GlcNAc(b1-3)Gal(b1-4)GlcNAc(b1-2)[Gal(b1-4)GlcNAc(b1-3)Gal(b1-4)GlcNAc(b1-3)Gal(b1-4)GlcNAc(b1-3)Gal(b1-4)GlcNAc(b1-6)]Man(a1-6)[Gal(b1-4)GlcNAc(b1-3)Gal(b1-4)GlcNAc(b1-3)Gal(b1-4)GlcNAc(b1-3)Gal(b1-4)GlcNAc(b1-2)Man(a1-3)]Man(b1-4)GlcNAc(b1-4)[Fuc(a1-6)]GlcNAc
Outline: as §1

[19] = target: Gal(b1-4)GlcNAc(b1-3)Gal(b1-4)GlcNAc(b1-3)Gal(b1-4)GlcNAc(b1-3)Gal(b1-4)GlcNAc(b1-3)Gal(b1-4)GlcNAc(b1-2)[Gal(b1-4)GlcNAc(b1-3)Gal(b1-4)GlcNAc(b1-3)Gal(b1-4)GlcNAc(b1-3)Gal(b1-4)GlcNAc(b1-3)Gal(b1-4)GlcNAc(b1-6)]Man(a1-6)[Gal(b1-4)GlcNAc(b1-3)Gal(b1-4)GlcNAc(b1-3)Gal(b1-4)GlcNAc(b1-3)Gal(b1-4)GlcNAc(b1-3)Gal(b1-4)GlcNAc(b1-2)Man(a1-3)]Man(b1-4)GlcNAc(b1-4)[Fuc(a1-6)]GlcNAc
Outline: as §1

[20] = target: Gal(b1-4)GlcNAc(b1-3)[Fuc(a1-3)GlcNAc(b1-6)]Gal(b1-4)Glc
Outline: as §1

Gal6P(b1-4)GlcNAc = target: Gal6P(b1-4)GlcNAc
Outline: as §1

Gal6S(b1-4)GlcNAc6S = target: Gal6S(b1-4)GlcNAc6S
Outline: as §1

[21] = target: GalNAc(b1-3)Gal(a1-6)Gal(b1-4)Glc
Outline: as §1

GalNAc(b1-4)GlcNAc = target: GalNAc(b1-4)GlcNAc
Outline: as §1

[22] = target: GalNAc(b1-4)GlcNAc(b1-2)Man
Outline: as §1

[23] = target: GalNAc(b1-4)GlcNAc(b1-3)GalNAc(b1-4)GlcNAc
Outline: as §1

Glc(b1-4)Glc = target: Glc(b1-4)Glc
Outline: as §1

[24] = target: GlcNAc(a1-4)Gal(b1-4)GlcNAc
Outline: as §1

[25] = target: GlcNAc(a1-4)Gal(b1-4)GlcNAc(b1-3)Gal(b1-4)Glc
Outline: as §1

[26] = target: GlcNAc(a1-4)Gal(b1-4)GlcNAc(b1-3)Gal(b1-4)GlcNAc(b1-3)Gal(b1-4)GlcNAc
Outline: as §1

[27] = target: GlcNAc(b1-3)Gal(b1-4)GlcNAc(b1-2)Man(a1-3)[GlcNAc(b1-3)Gal(b1-4)GlcNAc(b1-2)Man(a1-6)]Man(b1-4)GlcNAc(b1-4)[Fuc(a1-6)]GlcNAc
Outline: as §1

[28] = target: GlcNAc(b1-3)Gal(b1-4)GlcNAc(b1-3)Gal(b1-4)GlcNAc
Outline: as §1

[29] = target: GlcNAc(b1-3)Gal(b1-4)GlcNAc(b1-3)GalNAc
Outline: as §1

[30] = target: GlcNAc(b1-4)GlcNAc(b1-4)GlcNAc
Outline: as §1

[31] = target: GlcNAc(b1-4)GlcNAc(b1-4)GlcNAc(b1-4)GlcNAc(b1-4)GlcNAc
Outline: as §1

[32] = target: GlcNAc(b1-4)GlcNAc(b1-4)GlcNAc(b1-4)GlcNAc(b1-4)GlcNAc(b1-4)GlcNAc
Outline: as §1

[33] = target: Neu5Ac(a2-3)Gal(b1-4)GlcNAc(b1-2)Man
Outline: as §1

[34] = target: Neu5Ac(a2-3)Gal(b1-4)GlcNAc(b1-3)Gal(b1-4)GlcNAc(b1-3)GalNAc
Outline: as §1

[35] = target: Neu5Ac(a2-3)Gal(b1-4)GlcNAc(b1-3)Gal(b1-4)GlcNAc(b1-3)[Neu5Ac(a2-3)Gal(b1-4)GlcNAc(b1-3)Gal(b1-4)GlcNAc(b1-6)]GalNAc
Outline: as §1

[36] = target: Neu5Ac(a2-6)Gal(b1-4)GlcNAc(b1-2)[Neu5Ac(a2-6)Gal(b1-4)GlcNAc(b1-4)]Man(a1-3)[GlcNAc(b1-4)][Neu5Ac(a2-6)Gal(b1-4)GlcNAc(b1-2)[Neu5Ac(a2-6)Gal(b1-4)GlcNAc(b1-6)]Man(a1-6)]Man(b1-4)GlcNAc(b1-4)GlcNAc
Outline: as §1

[37] = target: Neu5Ac(a2-6)Gal(b1-4)GlcNAc(b1-3)Gal(b1-4)GlcNAc(b1-6)[Gal(b1-3)]GalNAc
Outline: as §1

[38] = target: Neu5Ac(a2-6)Gal(b1-4)GlcNAc(b1-6)GalNAc
Outline: as §1

[39] = target: Neu5Ac(a2-6)Gal(b1-4)GlcNAc6S
Outline: as §1

[40] = target: Neu5Ac(a2-6)GlcNAc(b1-4)GlcNAc(b1-4)GlcNAc
Outline: as §1

[41] = target: Neu5Ac(a2-8)Neu5Ac(a2-8)Neu5Ac(a2-3)Gal(b1-4)Glc
Outline: as §1

Neu5Gc(a2-6)GalNAc = target: Neu5Gc(a2-6)GalNAc
Outline: as §1

B1: WGA (Triticum vulgare) (protein)
chain: QRCGEQGSNMECPNNLCCSQYGYCGMGGDYCGKGCQNGACWTSKRCGSQAGGATCPNNHCCSQYGHCGFGAEYCGAGCQGGPCRADIKCGSQSGGKLCPNNLCCSQWGFCGLGSEFCGGGCQSGACSTDKPCGKDAGGRVCTNNYCCSKWGSCGIGPGYCGAGCQSGGCDAVFAGAITANSTLLAE
- glycan array binding signal (z-score) [1]: -0.344
- glycan array binding signal (z-score) [2]: -0.173
- glycan array binding signal (z-score) [3]: -0.197
- glycan array binding signal (z-score) [4]: -0.297
- glycan array binding signal (z-score) [5]: -0.365
- glycan array binding signal (z-score) [6]: -0.364
- glycan array binding signal (z-score) [7]: -0.359
- glycan array binding signal (z-score) [8]: -0.309
- glycan array binding signal (z-score) [9]: -0.082
- glycan array binding signal (z-score) [10]: -0.299
- glycan array binding signal (z-score) [11]: 3
- glycan array binding signal (z-score) [12]: -0.381
- glycan array binding signal (z-score) [13]: -0.328
- glycan array binding signal (z-score) [14]: -0.373
- glycan array binding signal (z-score) [15]: -0.172
- glycan array binding signal (z-score) [16]: -0.341
- glycan array binding signal (z-score) [17]: -0.132
- glycan array binding signal (z-score) [18]: 0.022
- glycan array binding signal (z-score) [19]: 0.244
- glycan array binding signal (z-score) [20]: -0.275
- glycan array binding signal (z-score) (Gal6P(b1-4)GlcNAc): -0.418
- glycan array binding signal (z-score) (Gal6S(b1-4)GlcNAc6S): -0.371
- glycan array binding signal (z-score) [21]: -0.316
- glycan array binding signal (z-score) (GalNAc(b1-4)GlcNAc): 2.78
- glycan array binding signal (z-score) [22]: 2.71
- glycan array binding signal (z-score) [23]: 2.8
- glycan array binding signal (z-score) (Glc(b1-4)Glc): -0.351
- glycan array binding signal (z-score) [24]: 2.77
- glycan array binding signal (z-score) [25]: 2.56
- glycan array binding signal (z-score) [26]: 3.16
- glycan array binding signal (z-score) [27]: 1.15
- glycan array binding signal (z-score) [28]: 1.71
- glycan array binding signal (z-score) [29]: -0.359
- glycan array binding signal (z-score) [30]: 3.8
- glycan array binding signal (z-score) [31]: 5.62
- glycan array binding signal (z-score) [32]: 5.15
- glycan array binding signal (z-score) [33]: -0.304
- glycan array binding signal (z-score) [34]: -0.353
- glycan array binding signal (z-score) [35]: -0.001
- glycan array binding signal (z-score) [36]: -0.366
- glycan array binding signal (z-score) [37]: -0.248
- glycan array binding signal (z-score) [38]: -0.307
- glycan array binding signal (z-score) [39]: -0.359
- glycan array binding signal (z-score) [40]: 3.14
- glycan array binding signal (z-score) [41]: -0.35
- glycan array binding signal (z-score) (Neu5Gc(a2-6)GalNAc): -0.324
